SENP8 block-1 – blocks the human protease SENP8 | Q96LD8 | purified SENP8, Z-RLRGG-aminoluciferin cleavage, luminescence | inhibition, % at 10 µM | 330,000 compounds, 1.2% hits | AID 2540; in the data active = inhibition above about 50%
Target sequence (Q96LD8 whole entry, looked up): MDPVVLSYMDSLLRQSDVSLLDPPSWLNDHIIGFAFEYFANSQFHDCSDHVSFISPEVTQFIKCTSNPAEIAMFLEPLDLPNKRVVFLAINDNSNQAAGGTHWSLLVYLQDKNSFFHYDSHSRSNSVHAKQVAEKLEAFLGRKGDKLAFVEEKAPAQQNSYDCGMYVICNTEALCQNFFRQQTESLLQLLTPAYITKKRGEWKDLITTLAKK
PPC-1+TRAIL kill – PPC-1 cancer cell killing with TRAIL present | PPC-1 cells + TRAIL, ATPLite viability luminescence | cell killing (% activity), % at 4 µM or 5 µM | 220,000 compounds, 0.41% hits | AID 1443;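 active = cell killing above 50% in the first pass at 4 µM, then a duplicate retest at 5 µM averaging 50% or more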;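 note: plate controls were cells with TRAIL plus DMSO for no effect and medium-only wells lacking cells for full effect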
C8 TRAIL sens – sensitizes caspase-8 expressing cells to TRAIL | inhibition (viability loss, TRAIL sensitization), % at 10 µM | NB7+C8 cells + TRAIL, ATPlite viability luminescence | AID 624354 | 360,000 compounds, 1% hits;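 active = compounds causing at least 50% loss of cell viability in the single-dose screen, relative to plate controls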
SENP7 block – inhibitors of human SENP7 protease; Q9BQF6; recombinant SENP7, Z-RLRGG-aminoluciferin luminescence, 40 min; inhibition, % at 5 µM; 330,000 compounds, 1.5% hits; AID 434973;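 active = inhibition above about 50% at the single test dose, limit read from the data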;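 note: plate controls were DMSO with enzyme for no effect and no enzyme buffer wells for full effect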
SENP6 block – blocks the human protease SENP6. AID 2599. Recombinant SENP6 catalytic domain, aminoluciferin luminescence. inhibition, % at 10 µM. 330,000 compounds, 1.8% hits. Q9GZR1;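 active = inhibition above about 50% at the single tested dose, limit read from the data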;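 note: plate controls were DMSO wells with enzyme for no effect and DMSO wells lacking enzyme for full effect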
Target sequence (Q9GZR1 628-1112 limits assumed): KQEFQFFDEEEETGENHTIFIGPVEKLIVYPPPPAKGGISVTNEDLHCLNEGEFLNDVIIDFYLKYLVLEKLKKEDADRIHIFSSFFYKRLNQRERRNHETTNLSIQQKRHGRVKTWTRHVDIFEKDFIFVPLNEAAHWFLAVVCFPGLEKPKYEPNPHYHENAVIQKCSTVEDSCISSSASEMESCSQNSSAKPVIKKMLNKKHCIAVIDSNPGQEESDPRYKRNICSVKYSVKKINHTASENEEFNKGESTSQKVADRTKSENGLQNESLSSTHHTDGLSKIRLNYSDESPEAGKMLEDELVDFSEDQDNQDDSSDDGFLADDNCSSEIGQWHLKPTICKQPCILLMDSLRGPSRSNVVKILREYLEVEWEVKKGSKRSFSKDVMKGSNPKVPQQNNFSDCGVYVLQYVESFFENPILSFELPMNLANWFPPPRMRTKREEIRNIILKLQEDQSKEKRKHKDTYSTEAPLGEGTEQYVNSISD
SENP8 block-2 – SENP8 (human) protease inhibition. Q96LD8. recombinant SENP8, Nedd8 substrate fluorescence. inhibition, % at 20 µM. 360,000 compounds, 0.64% hits; in the data active = inhibition mostly above about 40%, no sharp cut-off; inactive = mostly below about 27%
SENP8 confirm – confirmation of human SENP8 protease inhibitors | shares compounds with SENP7 block | Recombinant SENP8, Z-RLRGG-aminoluciferin luminescence, 60 min | inhibition, % at 12.5 µM | 6,200 compounds, 40% hits;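 active = mean inhibition across replicates above about 50%, limit read from the data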
SENP6 confirm – confirmation of human SENP6 protease inhibitors. shares compounds with SENP7 block. recombinant SENP6, Z-RLRGG-aminoluciferin luminescence. inhibition, % at 12.5 µM. 6,200 compounds, 58% hits
SENP7 conf – confirmation of human SENP7 protease inhibitors; shares compounds with SENP7 block; recombinant SENP7, Z-RLRGG-aminoluciferin luminescence, 40 min; inhibition, % at 12.5 µM; 6,200 compounds, 69% hits; AID 488917
Casp3 SENP sel – caspase-3 inhibition (SENP selectivity assay); 6,200 compounds, 60% hits; inhibition, % at 12.5 µM; AID 488918; purified caspase-3, Z-DEVD-aminoluciferin luminescence, 60 min; shares compounds with SENP7 block;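 active = mean inhibition above about 50%, limit read from the data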;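 note: plate controls were enzyme with DMSO for no effect and wells without caspase-3 for full effect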
SENP luc ctr – luminescence interference (SENP counter-screen); shares compounds with SENP7 block; Pre-incubated SENP8/Z-RLRGG-aminoluciferin, luciferase luminescence interference; inhibition, % at 12.5 µM; 6,200 compounds, 39% hits;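 active = mean inhibition above about 50% when retested at one dose, limit read from the data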;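 note: plate controls were DMSO wells with completed reaction for no effect and substrate without enzyme for full effect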
Starred values were filed as active, the others as inactive; i = inactive; . = no result shown. A selection: hits, their analogues and other compounds. The true share with any hit is near 3%.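 Rule for the calls, unless noted: active = mean inhibition above about 50% in the one-dose retest (limit read from the data); inactive = the rest.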

SMILES	SENP8 block-1	PPC-1+TRAIL kill	C8 TRAIL sens	SENP7 block	SENP6 block	SENP8 block-2	SENP8 confirm	SENP6 confirm	SENP7 conf	Casp3 SENP sel	SENP luc ctr
COc1ccc(-c2nn(-c3ccccc3)cc2C(=O)O)cc1N	-4.1	.	5.3	1.0	2.4	7.2	.	.	.	.	.
COc1ccc(C(=O)Nc2nc3ccccc3[nH]2)cc1	92.6*	.	90.8*	97.3*	96.7*	1.9	7.5	95.1*	101.2*	96.1*	59.6*
COc1ccc(N=Cc2c(O)c3ccccc3oc2=O)cc1	33.3	6.9	11.8	89.9*	90.8*	-110.2	69.7*	73.5*	83.5*	65.7*	48.6
COc1ccc(OC)c2sc(N(CCCN(C)C)C(=O)c3ccc(S(=O)(=O)N4CCc5ccccc5C4)cc3)nc12	5.3	.	.	4.0	-83.8	.	.	.	.	.	.
Cc1cc(C)c2oc(-c3cccc(N)c3)nc2c1	7.1	.	15.6	21.1	33.8	-446.5	.	.	.	.	.
CC(=Nc1cccc(O)c1)c1sc2ccccc2c1O	89.7*	35.3	10.0	89.7*	91.1*	-5.0	84.3*	81.7*	93.2*	54.2*	72.3*
CN1N=C(/C=C/c2ccccc2)CCC1=O	60.9*	4.7	10.3	72.7*	68.6*	4.9	60.5*	63.2*	91.6*	88.9*	67.6*
CCOC(=O)C1=C(C)N(C)C(C)=C(C(=O)OCC)C1c1ccsc1	-1.4	13.4	-14.4	3.4	-2.5	5.9	.	.	.	.	.
COc1ccc(-c2cc3ccc(O)cc3oc2=O)cc1	83.4*	.	27.8	57.9*	87.6*	-396.8	72.9*	76.6*	93.2*	76.1*	62.0*
CC(=O)N(C(C)=O)n1c(/C=C/c2ccc([N+](=O)[O-])cc2)nc2ccccc2c1=O	-4.3	8.5	-7.3	3.0	-15.3	-56.3	.	.	.	.	.
COc1ccc(CCn2nc(C)c([N+](=O)[O-])c2C)cc1	30.3	.	-11.8	58.8*	70.6*	1.1	57.0*	52.8*	81.5*	79.0*	62.0*
O=C(O)c1ccc(NC2=C/C(=N/S(=O)(=O)c3ccccc3)c3ccccc3C2=O)cc1	87.3*	30.4	37.7	59.7*	92.8*	60.8*	95.2*	98.0*	92.5*	19.2	7.4
CC(C)(C)c1ccc(C(=O)c2c[nH]c(C(=O)O)c2)cc1	77.6*	5.3	12.4	75.4*	84.7*	5.3	34.1	76.4*	95.0*	21.2	83.8*
N=C1/C(=C/c2cccs2)C(=O)N=C2SN=C(SCc3ccccc3)N12	29.5	11.0	1.9	19.2	65.9*	26.8	46.8	59.4*	31.0	14.9	33.1
NC(=O)c1c(NC(=O)c2ccccc2)sc2c1CCC2	40.8	.	14.1	12.1	57.2*	-126.2	-5.4	14.7	83.0*	41.6	-0.4
Cc1ccc(NC2CCCN(C(=O)CCC3=NNC(=O)CC3)C2)cc1C (centres undefined)	-13.7	.	14.8	-12.3	-6.0	14.9	.	.	.	.	.
Cc1c(C(=O)Nc2nc3ccccc3[nH]2)oc2ccccc12	37.6	16.4	41.8	56.5*	69.5*	-156.0	-26.9	60.0*	89.3*	65.2*	6.6
COc1ccccc1/C=C1/C(=O)N(c2ccccc2)N=C1C	-3.5	.	-22.0	60.0*	14.3	31.3	-5.2	1.9	-10.3	1.3	2.3
CNS(=O)(=O)c1ccc(NC(=O)c2csc(C)c2)cc1	3.1	.	-0.6	0.7	11.1	10.8	.	.	.	.	.
O=C(CCc1nnc2ccc(NCc3ccco3)nn12)Nc1cccc(F)c1	5.1	.	6.5	-0.6	6.8	5.2	.	.	.	.	.
O=C1NC(Cc2ccccc2)C(=O)N1Cc1cc([N+](=O)[O-])cc2c1OCOC2 (centres undefined)	2.9	9.7	-13.3	-9.7	11.7	15.4	.	.	.	.	.
Cc1ccc(Nc2nc(Cl)c(C=O)s2)cc1Cl	93.2*	7.5	-1.9	87.1*	94.3*	-364.9	68.9*	96.4*	85.0*	52.0*	10.4
CS(=O)(=O)N1CCN(c2nc3ccc(Cl)cc3s2)CC1	9.3	4.2	-6.0	0.3	-14.2	26.0	.	.	.	.	.
O=C(NCCc1ccccc1)c1ccc2c(c1)OCO2	30.3	.	71.0*	57.1*	57.4*	16.3	52.0*	48.2	81.8*	78.3*	56.7*
O=C1C[C@@H]2c3c(cccc3CN1Cc1ccc(Cl)cc1)C[C@@H](O)[C@H]2O	.	.	3.3	.	.	6.0	.	.	.	.	.
SMILES	SENP8 block-1	PPC-1+TRAIL kill	C8 TRAIL sens	SENP7 block	SENP6 block	SENP8 block-2	SENP8 confirm	SENP6 confirm	SENP7 conf	Casp3 SENP sel	SENP luc ctr
N#CC(=C1CCCC1)c1nc(-c2ccccc2)cs1	64.7*	29.8	44.3	64.7*	76.5*	14.2	5.2	64.4*	88.0*	53.8*	32.8
Cc1nc(-c2ccc(NC(=O)C3CC3)cc2)cs1	-21.5	.	31.7	-15.1	-15.4	5.3	.	.	.	.	.
N#CCN(C(=O)CSc1nnc(C2CC2)n1C1CC1)c1ccccc1	.	.	-7.5	.	.	14.9	.	.	.	.	.
O=C(COc1ccc(S(=O)(=O)N2CCCC2)cc1)NCc1cccnc1	6.6	.	-9.6	4.4	-4.3	12.0	.	.	.	.	.
Cc1ccc(NCc2nc3ccccc3n2C)c(C)c1	71.4*	.	83.2*	79.5*	75.9*	12.3	83.4*	82.7*	95.1*	88.0*	84.7*
O=C(CCN1C(=O)/C(=C/c2ccc3c(c2)OCO3)SC1=S)Nc1ccc(C(=O)O)cc1	39.9	.	10.6	1.1	14.3	19.2	.	.	.	.	.
CCOC(=O)Nc1ccc2nc(N3CCCCCC3)sc2c1	25.0	12.0	19.0	32.5	58.0*	13.1	30.6	29.5	68.9*	22.7	22.2
CN(C)c1cc(N/N=C/c2ccccc2C(F)(F)F)nc(N(C)C)n1	26.4	.	5.1	46.0	55.2*	-30.1	4.9	46.5	22.0	-0.5	-2.1
CC(=O)/C(N=Nc1ccc(SC(F)F)cc1)=C(\C)O	45.1	11.1	-3.7	48.3	66.1*	24.1	46.5	64.1*	59.9*	62.4*	39.0
Clc1cccc(-c2cc3nc4c(c(NCc5ccco5)n3n2)CCCC4)c1	52.6*	28.5	25.2	26.2	81.1*	-265.9	-4.1	7.5	3.3	6.7	3.6
COc1ccc(/C=C2\SC(=O)N(CCCC(=O)Nc3ccc(C(=O)O)cc3)C2=O)cc1	.	.	4.3	.	.	10.9	.	.	.	.	.
Cc1ccc(CNC(=O)COC(=O)c2ccc(Cl)c(N)c2)cc1	-1.5	4.9	0.5	-0.1	-7.5	-445.5	.	.	.	.	.
COC(=O)c1c(NC(=O)C(C)C)sc(C(=O)N2CCOCC2)c1C	0.6	.	2.1	6.4	-0.4	-4.0	.	.	.	.	.

Screening data deposited in PubChem by Sanford-Burnham Center for Chemical Genomics.
